# Rab9 promoter act: qHTS Assay for Rab9 Promoter Activators | Huh7 Rab9 promoter-luciferase reporter, luminescence, 24 h | 2.8% of 320,000 active | Potency, µM (top dose mostly 9.22 µM), without a hit: top-dose activation, negative = inhibition, most hits filed as activators; further: % of control where 0% means no effect; nearly all actives have a fitted effect of over 60% in size
#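 Steps: seed 1500 Huh7 Rab9-luc cells per well, rest 2 h at 37 °C; add compound in DMSO; incubate 24 h; add luciferase reagent, 10 min ambient; read luminescence.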
# NPC1 promoter act: qHTS Assay for NPC1 Promoter Activators; AID 485313, 2010; Potency, µM (highest dose often 9.22 µM), without a hit: top-dose activation, most hits filed as activators; 2.4% of 320,000 active; Huh7 NPC1 promoter luciferase reporter, 24 h; further: % of control where 0% means no effect; nearly all actives have a fitted effect of over 60% in size
#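 Luciferase expression driven by the NPC1 promoter was measured in stably transfected Huh7 cells after a 24 h compound incubation, using a luciferase reagent and a luminescence read.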
# SMN2 splice up: qHTS Assay for Enhancers of SMN2 Splice Variant Expression; HEK293 SMN2-luciferase splicing reporter, luminescence, 30-36 h; Potency, µM (doses to about 46.1 µM), inactives show top-dose activity change, positive = activation, actives largely listed as activators; 2.8% of 210,000 active; further: % of control where 0% means no effect; nearly all actives have a fitted effect of over 55% in size
#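 HEK293 cells carry an SMN2 […]–luciferase reporter in which exon 7 inclusion puts luciferase in frame. Cells were plated 10-12 h before compound addition, then incubated 30-36 h at 37C. ONE-Glo luminescence was read; sodium butyrate at 4.5 mM final served as control.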
# ELG1 genotox: qHTS screen for small molecules that induce genotoxicity in human embryonic kidney (HEK293T) cells expressing luciferase-tagged ELG1; HEK293T ELG1-luciferase reporter, luminescence, 16 h; Potency, µM (titrated, usually from 46 µM), for inactives: top-dose activity change, positive = activation, actives largely listed as activators; 1.3% of 330,000 active; AID 504466, 2011; further: % of control where 0% means no effect; nearly all actives have a fitted effect of over 60% in size
#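 Cells (2,000/well) expressing the ELG1-luciferase fusion are dosed by pin tool and kept 16 hr at 37 °C, 5% CO2. Signal comes from ONE-Glo luciferase reagent after 30 min at room temperature.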
# FLuc modulator: qHTS profiling assay for firefly luciferase inhibitor/activator using purifed enzyme and Km concentrations of substrates (counterscreen for miR-21 project); Potency, µM (series often up to 57.5 µM), without a hit: top-dose activity change, negative = inhibition, hits mostly inhibitors; purified FLuc, Km substrates, luminescence inhibition; Luciferin 4-monooxygenase (Photinus pyralis), P08659; 6.9% of 360,000 active;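 further: plate controls were vehicle for no effect and reference inhibitor for full effect; nearly all actives have a fitted effect of over 55% in size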
# Target sequence (P08659 whole entry, looked up): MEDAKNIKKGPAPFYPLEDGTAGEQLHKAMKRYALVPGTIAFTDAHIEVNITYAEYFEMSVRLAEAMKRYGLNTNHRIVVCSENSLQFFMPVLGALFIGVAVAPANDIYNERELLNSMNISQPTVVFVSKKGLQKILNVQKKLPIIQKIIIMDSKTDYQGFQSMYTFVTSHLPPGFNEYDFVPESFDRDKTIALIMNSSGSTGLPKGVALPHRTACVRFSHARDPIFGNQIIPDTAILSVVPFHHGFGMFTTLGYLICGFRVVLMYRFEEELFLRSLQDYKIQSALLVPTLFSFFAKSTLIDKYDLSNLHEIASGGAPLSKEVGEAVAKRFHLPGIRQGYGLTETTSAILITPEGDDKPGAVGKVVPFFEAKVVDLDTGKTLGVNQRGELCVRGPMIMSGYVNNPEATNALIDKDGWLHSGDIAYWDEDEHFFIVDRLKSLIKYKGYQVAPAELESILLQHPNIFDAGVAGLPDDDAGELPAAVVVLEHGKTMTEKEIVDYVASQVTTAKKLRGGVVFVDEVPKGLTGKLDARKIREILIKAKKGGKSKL
#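 Purified P. pyralis luciferase (10nM final) with 10uM D-luciferin and 10uM ATP (Km levels) in 50mM Tris acetate pH 7.5, 10mM Mg acetate, 0.01% Tween-20, 0.05% BSA; qHTS 6-point titration, ~60 µM downward; luminescence read.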
# KinaseGlo FLuc: Counterscreen for Luciferase (Kinase-Glo TM) Inhibition | 0.28% of 200,000 active | Kinase-Glo luciferase, ATP luminescence, 8 min | Luciferin 4-monooxygenase (Photuris pensylvanica), Q27757 | Potency, µM (titrated, usually from 38.3 µM), for inactives: at the top dose activity change, negative = inhibition, actives largely listed as inhibitors; further: on the % scale 0 is the no-effect control and ±100 the full control effect; nearly all actives have a fitted effect of over 60% in size
#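 Recombinant Kinase-Glo luciferase, 10 uM ATP (linear range), luciferin; imidazole pH 7.2 / KCl / MgCl2 / Tween / BSA buffer; 8 min RT; luminescence.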
# The depositor's hits bear a star; ? = inconclusive; · = not tested or not shown; [ ] = another dose, or the depositor's remark. An excerpt weighted towards active compounds, which were near 7.5% of everything screened. The call rests on the fitted dose curve; in most records, active means well fitted curve in the direction sought with a large enough effect; inconclusive means small, poorly fitted or top-dose-only effect, or another doubt; inactive means no such curve, though single readings can be large; an effect the other way counts as inactive or inconclusive. Potency means the concentration at half of the fitted maximal effect.
SMILES,Rab9 promoter act,NPC1 promoter act,SMN2 splice up,ELG1 genotox,FLuc modulator,KinaseGlo FLuc
CCCN(CCC)CCCNC(=O)C1CCN(c2nc3ccc(CC)cc3s2)CC1,·,·,28%,·,12µM*,·
Cc1ccc(C2(C)NC(=O)N(CC(=O)Nc3ccccc3C(=O)NC3CCCC3)C2=O)cc1 (stereo unspecified),0%,-1%,·,-2%,1%,·
Cc1cccc(NC(=O)Cn2c(=O)n(Cc3ccc4c(c3)OCO4)c(=O)c3ccccc32)c1,·,·,-4%,·,-2%,·
CCCCOC(=O)Nc1nnc(C(C)C)s1,2.2µM*,2.8µM*,?,?,?,0%
Cc1cccc(Nc2ncc3c(n2)CC(c2ccco2)CC3=O)c1 (stereo unspecified),0%,-2%,10%,0%,2%,0%
Cc1ccc(NCC(=O)c2ccccc2)cc1Cl,-3%,-3%,18µM*,16%,?,-7%
COc1cc(OC)cc(OC(=O)C2CCN(C(=O)c3ccc(Cl)cc3)CC2)c1,1%,-1%,·,4%,1%,·
O=C1c2ccccc2NC(c2ccc(-c3ccc(Br)cc3)o2)N1O (stereo unspecified),-4%,-6%,-57%,-6%,2%,7%
CCCc1cc(C(=O)Nc2nnc(C)s2)cs1,3.5µM*,?,?,?,9.5µM*,-6%
COC(=O)c1ccc(Nc2nc(-c3ccc(C)cc3)nc3ccccc23)cc1,·,·,6%,·,?,·
Cc1ccc(C(=O)NCC(=O)NC23CC4CC(CC(C4)C2)C3)cc1,?,26%,·,16µM*,-19%,·
CCOC(=O)c1c(C)[nH]c(C)c1C(=O)COC(=O)c1ccc(Cl)nc1,·,·,·,1%,·,·
CC(C)c1ccc(/C=N/Nc2ccc(C(=O)O)cc2)cc1,-23%,-23%,-71%,?,0.19µM*,0%
Cn1c(NC(=O)c2cc(-c3ccc4c(c3)OCO4)nc3ccccc23)cc(=O)n(C)c1=O,20%,30%,10µM*,?,2.1µM*,?
O=C(/C=C/c1ccccc1F)c1cccc([N+](=O)[O-])c1,-4%,-2%,-3%,?,12µM*,-5%
OB(O)c1ccc(Br)cc1,·,·,-2%,·,·,-4%
Cc1ccc(/C=N/NC(=O)NC2CCCCC2)o1,20%,8%,-6%,8%,-20%,2%
CCN(CC)c1ccc(/C=N/NC(=O)c2ccoc2C)cc1,?,0.5µM*,·,0.73µM*,1.1µM*,·
COc1ccccc1OCc1cc(C(=O)N2CCN(C)C(c3ccccc3)C2)no1 (stereo unspecified),2µM*,4µM*,·,?,9.5µM*,·
CC(=O)c1c(C)[nH]c(C(=O)OCC(=O)Nc2nnc(-c3ccccc3)o2)c1C,-7%,-3%,·,-2%,21µM*,·
COc1ccc(NC(=O)c2c(NCc3ccc(N(C)C)cc3)sc3c2CCC3)cc1,·,·,·,·,11µM*,·
Cc1ccccc1N1CCN(S(=O)(=O)Cc2ccccc2)CC1,-1%,1%,·,-2%,-14%,·
CCSc1ccc(/C(N)=N/OC(=O)c2cccs2)cn1,?,?,·,13µM*,6µM*,·
Cc1ccc(-c2nn(-c3cccc(F)c3)cc2CNCc2cccnc2)o1,1%,-1%,·,-6%,19µM*,3%
Cc1ccc(Nc2nc(N)c3ccccc3n2)cc1C,0.5µM*,0.5µM*,·,?,0.54µM*,·
SMILES,Rab9 promoter act,NPC1 promoter act,SMN2 splice up,ELG1 genotox,FLuc modulator,KinaseGlo FLuc
COc1ccc2nc(SC(C)C(=O)NCC(=O)Nc3ccc(F)c(F)c3F)[nH]c2c1 (stereo unspecified),3%,1%,·,0%,?,·
O=c1oc2ccccc2c(O)c1/C=N/c1ncccn1,3%,2%,-27%,5%,?,?
C(=N\Nc1nn2cnnc2c2ccccc12)/c1ccco1,-4%,0%,-28%,4%,-12%,-18%
O=C(CSc1n[nH]c(-c2ccc(F)cc2)n1)N1CCN(c2ccc(F)cc2)CC1,·,·,·,·,-4%,·
Cc1cc(NC(=O)Nc2ccccc2Cl)no1,28%,19%,·,7%,15µM*,·
CCOC(=O)c1ccc(NC(=S)Nc2ccccc2)cc1,-2%,1%,?,8%,?,0%
O=C(Nc1ccccc1C(F)(F)F)c1cc2ccccn2n1,·,·,·,·,1.9µM*,·
Cc1ccc(C(=O)CSc2nnc(C3CC3)n2C2CC2)s1,?,?,·,?,19µM*,·
COc1cc2cc(CNc3ccccc3)c(=O)n(CC(=O)Nc3ccccc3)c2cc1OC,·,·,·,·,-6%,·
O=[N+]([O-])c1ccccc1S(=O)(=O)Nc1ccc(-c2ccc(N3CCOCC3)nn2)cc1,19%,17%,·,3%,?,·
CSc1ccccc1-c1nnc(-c2ccccc2)o1,3.2µM*,20%,11µM*,?,3.4µM*,?
CN1CCC[C@@H]1c1cccnc1.O=C(O)c1ccccc1O.O=C([OH2+])c1ccccc1O.O=C([OH2+])c1ccccc1O.O=C([OH2+])c1ccccc1O.[Cu],·,·,-19%[9.22 µM],·,·,-4%[7.66 µM]
CCN(CC)C(=O)Oc1ccc2c(=O)c(-c3ccccc3)coc2c1,3.5µM*,1.6µM*,?,?,6µM*,-13%
CCN(CC)C(=O)Cn1c(=O)n(CC2CCC(C(=O)NC)CC2)c(=O)c2sccc21 (stereo unspecified),·,·,·,·,1%,·
CCOC(=O)C1CCN(c2ncnc3c2oc2ccccc23)CC1,7%,-2%,-34%,-3%,-14%,-2%
COc1cccc(-c2nnn(CC(C)=O)n2)c1,2.5µM*,2.8µM*,13µM*,?,6.7µM*,-7%
Cc1ccn2c(Nc3ccc4c(c3)OCCO4)c(-c3ccc(C)o3)nc2c1,·,·,?,·,13µM*,·
Cc1cccc(Nc2nn3c(=O)c4ccccc4nc3s2)c1,?,4µM*,7.9µM*,9%,?,-1%
Cc1cc(Br)c2[nH]cc(CCNC(=O)c3ccco3)c2c1,1%,1%,·,2%,?,·

# Screens: PubChem, National Center for Advancing Translational Sciences (NCATS)
